What all share (experiment): NCI-60 one-dose screen, 48 h (100 = growth as untreated, 0 = no growth, -100 = all killed)
Common to all, as to conditions: 10 µM unless noted

For test [1], the system named is DU-145 prostate.
Test [2] concerns K-562 leukemia.
Test [3] deals with MALME-3M melanoma.
Test [4] has as its system MDA-MB-231 breast.
Test [5] relates to RXF 393 renal.
Test [6] concerns SF-268 CNS.
Test [7] concerns SF-295 CNS.
Test [8] has as its system SF-539 CNS.
In test [9] the test system is UACC-257 melanoma.
The test system of test [10] is M14 melanoma.

The panel holds about 83,000 compounds, 20% with a hit somewhere; the sample as a whole holds those more often.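 In brief: 96-well plates, 48 h treatment, single concentration, percent growth endpoint.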 Values without a mark were called inactive. The source made the active and inactive calls. How the source made its calls: active means growth percent below 10; inactive means the rest.

As for `CCCCCN1C=C/C(=C\C(=O)N(C)c2ccc(Oc3ccccc3)cc2)c2ccccc21`, the growth in test [1] is 103%; in test [2] it was 48.8%; in test [3] it was 83.7%; in test [4], 76.9%; in test [5], 85.8%; in [6] it was 87.8%. Moreover, the growth in test [7] was 81.1%; in test [8] it was 92.8%; in test [9], 74.2%; in [10] it was 94.1%.

`Cc1cc2nc3c4cccc(O)c4n(CCN(C)C)c3nc2cc1C`: the growth is 29.8% in test [1]; 6.28% (active) in [2]; 32.9% in [3]; 28.1% in [4]; 35.1% in test [5]; 51.1% in [6]. Also, the growth in test [7] is 32.1%; in test [8] it was 25.7%; in [9] it was 63.5%; in test [10], 44.2%.

On to `CCOC(=O)CSc1nc2ccccc2c(=O)n1Cc1ccc(S(N)(=O)=O)cc1`, for which the growth in test [1] was 113%; in [2] it was 97.1%; in test [3] it was 105%; in test [4] it was 101%; in [5] it was 98.4%; in [6], 99.2%. The growth in test [7] was 99.4%; in [8], 97.7%; in test [9] it was 101%; in [10], 97%.

`CN(C)CC(O)c1ccc(/C=C/c2ccc(Cl)cc2)cc1` (stereo not drawn): the growth in test [1] was -88.8% (active); in test [2] it was -47.6% (active); in test [3], 21.9%; in test [4] it was -82.3% (active); in test [5], 8.01% (active); in [6], -52.4% (active). In addition, the growth is -48.2% (active) in test [7], -67.6% (active) in [8], -81.2% (active) in test [9] and -34.8% (active) in test [10].

On to `COc1cc(C2C3CC4CCCC[C@H]4N3[C@@]3(C(=O)Nc4cc(Cl)ccc43)C2C(=O)c2nc3ccccc3[nH]2)cc(OC)c1OC` (stereo partly drawn), for which the growth in test [1] was 80.5%; in test [2], 40.5%; in test [3] it was 56.6%; in [4] it was 76.8%; in test [5], 51.1%; in test [6], 67.3%. For the same molecule, the growth in test [7] is 45.5%; in [8], 70.1%; in [9] it was 61.6%; in [10] it was 52%.

Consider `O=C1c2ccc3c4c(ccc(c24)C(=O)N1CCCNCc1ccccc1F)C(=O)N(CCCNCc1ccccc1F)C3=O`, for which the growth in test [1] was -91.9% (active); in test [2] it was -28.2% (active); in [3], -72.2% (active); in test [4] it was -7.55% (active); in test [5], -87.9% (active); in test [6], -65.1% (active). The growth was -67.7% (active) in test [7], -65.5% (active) in [8], -98.6% (active) in test [9] and -60.8% (active) in [10].

Regarding `CC(C)N1C(=O)S/C(=C2/SC(=O)N(C(C)C)C2=O)C1=O`, the growth was 91.8% in test [1]; 94.4% in test [2]; 90.4% in test [3]; 76.2% in [4]; 99.2% in test [5]; 94.8% in test [6]. The growth was 101% in test [7], 86.4% in test [8], 99% in [9] and 93% in [10].

As for `O=C(C[n+]1cccc2ccccc21)c1ccc(O)c(O)c1`, the growth in test [1] is 84.8%; in [2] it was 28.5%; in test [3], 53.9%; in test [4], 59.1%; in test [5] it was 49.6%; in [6] it was 84.7%. For the same molecule, the growth in [7] is 105%; in [8], 91.2%; in test [9], 78.1%; in test [10], -83.4% (active).

For the molecule `Cc1ccc(NC(=O)Cc2ccc(/C=C/C(=O)c3ncc[nH]3)cc2)cc1`, the growth was 16% in test [1]; 8.84% (active) in test [2]; 96.3% in [3]; 56.6% in [4]; 52.7% in test [5]; 24.7% in [6]. The growth in [7] was 24%; in [8], -14.8% (active); in [9] it was 83.4%; in test [10], 82.5%.

With `COc1cc2c(=O)n(CCN)c3c4cc5c(cc4ccc3c2cc1OC)OCO5`, the growth in test [1] was -83.2% (active); in test [2] it was -55% (active); in [3], -72.3% (active); in test [4], -81.7% (active); in test [5], -76.8% (active); in test [6], -59.6% (active). Further, the growth in [7] is 25%; in test [8], -75.9% (active); in test [9], 33.8%; in test [10] it was -50.8% (active).

As to `Fc1ccc2c(-c3cncn3CCc3ccccc3)c[nH]c2c1`, the growth is 104% in [1]; 74.6% in test [2]; 91.4% in [3]; 87.8% in test [4]; 79.6% in test [5]; 83.9% in test [6]. The growth in test [7] is 83.5%; in test [8], 94.6%; in test [9] it was 94.6%; in test [10], 90.8%.

Take `O=C(/C=C/c1ccc(F)cc1)c1ccc(NC(=O)N2CCN(c3cc4c(cc3F)c(=O)c(C(=O)O)cn4C3CC3)CC2)cc1`: the growth in [1] is 103%; in test [2] it was 91.2%; in [3] it was 91.3%; in test [4] it was 89.7%; in test [5], 98.3%; in test [6] it was 89.9%. Moreover, the growth was 98.7% in test [7], 94.1% in test [8], 97.2% in test [9] and 97.8% in test [10].

On to `CN(CCN(C)c1ccc(C(=N)N)cc1)c1ccc(C(=N)N)cc1`, for which the growth in [1] is 98.9%; in test [3] it was 57.9%; in test [4], 91.3%; in [5] it was 118%; in test [6] it was 109%; in test [7], 94.1%. Moreover, the growth was 93.2% in test [8], 92.6% in test [9] and 103% in test [10].

Take `Cn1cc(-c2csc(-c3c[nH]c4ccccc34)n2)c2ccnc(Cl)c21`: the growth in test [1] is 47.2%; in test [3], 139%; in test [4] it was 70.1%; in test [5], 43.5%; in test [6], 102%; in test [7], 93.2%. For the same molecule, the growth in test [8] is 56.2%; in [9] it was 32.2%; in test [10], 43.3%.

On to `COc1ccc(C(=O)c2cc(OC)c(OC)c(OC)c2)cc1O`, for which the growth is 9.94% (active) in [1]; 8.98% (active) in test [2]; 35.2% in test [3]; 24.8% in [4]; 0.69% (active) in [5]; 29.3% in test [6]. For the same molecule, the growth in test [7] is -8.79% (active); in test [8], -22.1% (active); in test [9], 69.3%; in test [10] it was -3.92% (active).

`Cn1cc(CC2CC(=O)N(c3ccccc3)C2=O)sc1=NC(=O)c1ccccc1` (stereo not drawn): the growth in [1] is 103%; in test [2], 104%; in test [3], 89.9%; in [4] it was 111%; in test [5] it was 92.2%; in test [6], 96.2%. The growth is 102% in test [7], 99.8% in test [8], 98% in test [9] and 90.9% in [10].

Take `COc1cc(/C=C/C(=O)c2nc3cc(F)ccc3nc2C)cc(OC)c1OC`: the growth in test [1] is 22.9%; in test [3], 65.3%; in [4] it was 85%; in test [5] it was 54.5%; in test [6] it was 89.2%; in [7], 347%. Also, the growth in test [8] was 97.5%; in test [9] it was 74.1%; in test [10], 73.1%.

`CC(=O)O[C@@H]1C2CCC3C(CC[C@@]4(C)C3CC[C@@H]4C(C)N(C)C)[C@@]2(C)CC[C@@H]1NC(=O)C=C(C)C` (stereo partly drawn): the growth in test [1] was 51.4%; in [2], 2.24% (active); in test [3], -59.4% (active); in [4], -10.3% (active); in test [5] it was -51.5% (active); in test [6] it was -23.4% (active). For the same molecule, the growth in test [7] is -15.3% (active); in [8], -52.7% (active); in [9], -40.9% (active); in test [10], -44.4% (active).

As to `COc1cc(CC(=O)c2ccc(O)c(OC)c2)ccc1O`, the growth was 108% in [1]; 89.1% in test [2]; 107% in test [3]; 88.6% in test [4]; 102% in [5]; 102% in test [6]. The growth in test [7] is 98.9%; in [8], 103%; in test [9], 80.1%; in [10], 102%.

As to `C=C1C(=O)O[C@H]2[C@H]1CC/C(COC(=O)NCc1c[nH]c3ccc(Cl)cc13)=C\CC[C@@]1(C)O[C@@H]21`, the growth was -72.2% (active) in test [1]; 0.207% (active) in [2]; -57.1% (active) in [3]; -70.4% (active) in test [4]; -92.5% (active) in test [5]; -3.81% (active) in test [6]. The growth is 63.8% in test [7], -54.9% (active) in [8], 19.4% in test [9] and -53.2% (active) in test [10].

For `COc1cc(/C=C\c2cc(OC)c(OC)c(OC)c2)cc(N)c1OC`, the growth in test [1] was 110%; in [3], 77.9%; in test [4], 88.6%; in test [5] it was 105%; in test [6] it was 93.3%; in [7], 73.7%. In addition, the figures for the growth in test [8], in test [9] and in test [10] were 84.3%, 87.5% and 66.1%, respectively.

Take `CCCOc1ccc(/C=N/Nc2cc(C)nc3ccc(Br)cc23)cc1`: the growth in [1] is 86.8%; in test [2], 11.5%; in test [3], 112%; in [4], 92.9%; in [5], 83.4%; in test [6], 102%. The growth is 81% in test [7], 83.9% in test [8], 98.7% in [9] and 80.3% in test [10].

For `CC1(C)NCCC[C@]2(C)[C@H]3CC(=O)[C@H]4[C@@H]5C[C@](C)(CO)CC[C@]5(C)CC[C@@]4(C)[C@]3(C)CC[C@@H]12`, the growth in [1] was 96.4%; in test [3], 102%; in test [4] it was 118%; in [5], 91.4%; in test [6], 85.3%; in test [7] it was 106%. The growth was 91.2% in test [8], 114% in [9] and 92.6% in test [10].

As for `COc1cc(/C=C\c2cc(/C=C\c3ccc(O)c(OC)c3)n(C(=O)COc3ccccc3)n2)ccc1O`, the growth is 9.09% (active) in test [1]; 7.21% (active) in test [3]; 11.3% in [4]; -44.5% (active) in test [5]; 12% in test [6]; 15.5% in test [7]. Also, the growth in test [8] was -10.3% (active); in [9], 30.5%; in test [10], 6.75% (active).

In the case of `C=CCn1c(-c2ccc(-c3nc4ccc(C)cc4[nH]3)cc2)n[nH]c1=S`, the growth in test [1] is 111%; in [3], 96.6%; in test [4], 90.7%; in test [5], 110%; in [6], 112%; in [7] it was 92.1%. In addition, the growth was 97% in [8], 102% in [9] and 98% in [10].

For the origin of these results see PubChem BioAssay (NCI).
